High-throughput results as filed in PubChem.
SMN2 splice enh: qHTS Assay for Enhancers of SMN2 Splice Variant Expression; Potency, µM (titrated, usually from 46.1 µM), without a hit: at the highest dose activity change, positive = activation, hits mostly activators; 2.8% of 210,000 active; HEK293 SMN2-luciferase splicing reporter, luminescence, 30-36 h; also: % of control where 0% means no effect; nearly all actives have a fitted effect of over 55% in size
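HEK293 cells carry an SMN2 minigene-luciferase reporter in which exon 7 inclusion puts luciferase in frame. Cells were seeded at 2000 cells/well, attached for 10-12 hours, then exposed to compounds for 30-36 hours at 37C before ONE-Glo luminescence.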
KinaseGlo FLuc: Counterscreen for Luciferase (Kinase-Glo TM) Inhibition; Luciferin 4-monooxygenase (Photuris pensylvanica), Q27757; Kinase-Glo luciferase, ATP luminescence, 8 min; Potency, µM (series often up to 38.3 µM), for the others: at the highest dose activity change, negative = inhibition, usual class: inhibitors; 0.28% of 200,000 active; AID 1379, 2008; also: % is scaled to controls: 0 for no effect and ±100 for the full control effect; nearly all actives have a fitted effect of over 60% in size
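Compounds were added to a substrate mix at pH 7.2 (50 mM imidazole, 10 uM ATP, within the enzyme's linear range), followed by Kinase-Glo detection reagent; luminescence was measured after 8 minutes at ambient temperature.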
NPC1 promoter act: qHTS Assay for NPC1 Promoter Activators; Huh7 NPC1 promoter luciferase reporter, 24 h; Potency, µM (highest dose often 9.22 µM), without a hit: top-dose activation, usual class: activators; 2.4% of 320,000 active; also: % of control where 0% means no effect; nearly all actives have a fitted effect of over 60% in size
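Luminescence from an NPC1 promoter-driven luciferase reporter in stably transfected Huh7 cells was measured after 24 h compound treatment at 37 °C, followed by 10 min ambient incubation with luciferase detection reagent.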
Rab9 promoter act: qHTS Assay for Rab9 Promoter Activators | Huh7 Rab9 promoter-luciferase reporter, luminescence, 24 h | Potency, µM (highest dose often 9.22 µM), for inactives: at the highest dose activation, negative = inhibition, usual class: activators | 2.8% of 320,000 active | AID 485297, 2010; also: % of control where 0% means no effect; nearly all actives have a fitted effect of over 60% in size
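Huh7 cells stably carrying Rab9 promoter–luciferase reporter, plated 1500 cells/well, compound added after 2 h and incubated 24 h at 37 °C; luciferase luminescence then read after 10 min with detection reagent.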
FLuc modulator: qHTS profiling assay for firefly luciferase inhibitor/activator using purifed enzyme and Km concentrations of substrates (counterscreen for miR-21 project) | Luciferin 4-monooxygenase (Photinus pyralis), P08659 | purified FLuc, Km substrates, luminescence inhibition | Potency, µM (highest dose often 57.5 µM), without a hit: at the top dose activity change, negative = inhibition, actives largely listed as inhibitors | 6.9% of 360,000 active;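 also: plate controls were vehicle for no effect and reference inhibitor for full effect; nearly all actives have a fitted effect of over 55% in size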
Target sequence (P08659 whole entry, looked up): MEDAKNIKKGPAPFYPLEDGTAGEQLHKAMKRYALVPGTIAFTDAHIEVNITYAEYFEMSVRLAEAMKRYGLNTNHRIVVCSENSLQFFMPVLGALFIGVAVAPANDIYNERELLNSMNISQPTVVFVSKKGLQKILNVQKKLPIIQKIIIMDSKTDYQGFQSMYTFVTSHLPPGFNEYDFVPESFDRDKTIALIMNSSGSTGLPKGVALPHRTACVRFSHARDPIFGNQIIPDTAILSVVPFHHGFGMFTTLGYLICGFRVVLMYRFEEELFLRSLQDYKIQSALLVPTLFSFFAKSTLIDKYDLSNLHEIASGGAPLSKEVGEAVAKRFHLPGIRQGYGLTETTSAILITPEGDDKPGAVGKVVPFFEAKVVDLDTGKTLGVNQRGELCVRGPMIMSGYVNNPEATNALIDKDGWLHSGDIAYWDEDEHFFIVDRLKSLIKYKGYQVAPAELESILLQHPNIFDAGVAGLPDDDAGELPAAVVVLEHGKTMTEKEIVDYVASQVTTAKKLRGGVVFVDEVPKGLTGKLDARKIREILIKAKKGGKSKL
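Biochemical qHTS of compounds, final roughly 60 µM downward over six points, against 10 nM purified firefly luciferase using Km concentrations of substrates (10 uM D-luciferin, 10 uM ATP) in Tris acetate pH 7.5 buffer; luminescence output.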
ELG1 genotox: qHTS screen for small molecules that induce genotoxicity in human embryonic kidney (HEK293T) cells expressing luciferase-tagged ELG1; 1.3% of 330,000 active; Potency, µM (top dose mostly 46 µM), inactives show top-dose activity change, positive = activation, hits mostly activators; AID 504466, 2011; HEK293T ELG1-luciferase reporter, luminescence, 16 h; also: % of control where 0% means no effect; nearly all actives have a fitted effect of over 60% in size
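HEK293T cells expressing luciferase-tagged ELG1 were treated with compound or DMSO for 16 hr at 37°C. Luciferase activity was then read after 30 min with ONE-Glo at room temperature; rising signal flags genetic stress.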
Starred values were filed as active, the others as inactive; ? = inconclusive; nt = no result given; [ ] = remark or other dose. Rows were chosen to be rich in hits. Some 7.5% of all compounds tested hit in one or more screens of this group. Calls follow the shape of the dose curve; as a rule, active = well fitted curve in the direction sought with a large enough effect; inconclusive = small, poorly fitted or top-dose-only effect, or another doubt; inactive = no such curve, though single readings can be large; an effect the other way counts as inactive or inconclusive. Potency is read from the fitted curve at half-maximal effect.

SMILES	SMN2 splice enh	KinaseGlo FLuc	NPC1 promoter act	Rab9 promoter act	FLuc modulator	ELG1 genotox
Cc1ccc2c(c1)Sc1c(ccc3ccccc13)N2	nt	nt	?	2.51µM*	12µM*	?
O=C(CCCOc1ccccc1)N1CCN(S(=O)(=O)c2ccccc2)CC1	nt	nt	-1.6%	16.3%	nt	-0.5%
Cc1cccc(NC(=O)Nc2cccc(F)c2)n1	11.4%	-2.2%	?	?	13.5µM*	?
Nc1ccc(C(=O)N/N=C\c2cc(N=Nc3cccc4ccccc34)ccc2O)cc1	-75.5%	-0.5%	-7.2%	1.4%	7.57µM*	-7.1%
C=C(C)Cc1c(C)c(C#N)c2[nH]c3ccccc3n2c1=O	nt	nt	-2.6%	3.4%	-4.9%	-6.6%
CC(C)(C)n1ncc2c(=O)n(CC(=O)c3ccccc3)cnc21	12.6µM*	-2.5%	?	4.47µM*	23.9µM*	15.1%
C/C(=C\c1ccccc1)C(=O)Nc1cc(C)on1	-33.1%	-5.1%	19.6%	?	15.1µM*	?
O=C(c1cc(-c2ccc(Cl)c(Cl)c2)on1)N1CCOCC1	nt	nt	1.41µM*	2.82µM*	3.01µM*	?
O=C(CSc1nnc(NC(=O)c2cccc(Cl)c2)s1)NCC1CCCO1 (stereo unspecified)	nt	nt	19.9%	23.4%	6.75µM*	?
COc1ccc(/C=C(\C#N)C(=O)Nc2cccc(C)n2)cc1	nt	nt	0.5%	4.8%	0.953µM*	2.1%
O=C(CSCc1ccc(Cl)cc1Cl)Nc1ccccc1C(=O)Nc1ccc(C(=O)O)cc1	5.2%	2.4%	-4.9%	-7.2%	19µM*	-2.5%
C[C@@H]1C(c2cccc(Cl)c2)=NN(c2ccc(Br)cc2)[C@H]1C(=O)N1CCOC1=O	nt	2.9%[39.9 µM]	nt	nt	nt	-1.4%
CS(=O)(=O)Nc1cccc(C2=NN(C(=O)c3ccc(F)cc3)C(c3cccs3)C2)c1 (stereo unspecified)	nt	nt	-2.5%	1.4%	4.3%	-9.3%
O=C(C[n+]1cccc(C(=O)N/N=C/c2cccc([N+](=O)[O-])c2)c1)c1ccccc1	nt	nt	0.7%	-0.4%	2.5%	-0.3%
Cc1cccnc1NC(=S)Nc1ccc(Br)cc1Cl	25.1µM*	-4.0%	3.16µM*	3.16µM*	4.78µM*	?
Cn1nccc1C(=O)Nc1sc2c(c1C#N)CCCC2	nt	nt	11.8%	5.8%	?	11.3%
O=[N+]([O-])c1ccccc1OCCCn1cnc2ccccc21	11.2µM*	-0.1%	2.82µM*	2µM*	5.36µM*	?
Cc1ccc(CNC(=O)CCCn2nc(C)c3c(C)n(-c4ccccc4)nc3c2=O)cc1	nt	nt	-5.8%	-4.0%	0.4%	-0.3%
O=C(Nc1cnc2sccn2c1=O)c1ccc(Cl)cc1Cl	8.91µM*	-15.7%	0.447µM*	1µM*	2.13µM*	2.59µM*
COc1ccccc1NC(=S)NC(=O)/C=C/c1ccco1	0.9%	-4.3%	-3.0%	3.1%	-14.5%	-0.5%
COc1ccc(OC(=O)c2cn(-c3cccc(OC)c3)c(=O)c3ccccc23)cc1	nt	nt	nt	nt	-0.7%	nt
Cc1cc(NC(=O)c2cc(Cl)ccc2Cl)ccc1-c1cc2ccccc2oc1=O	-45.0%	nt	nt	nt	-2.2%	nt
CS(=O)(=O)c1ccc(-c2cn3cc(C(=O)O)ccc3n2)cc1	-21.0%	-25.7%	1.0%	-1.9%	2.69µM*	-7.5%
O=C(Nc1ccc2oc(-c3cccc4c(Br)cccc34)nc2c1)c1ccc(Br)cc1	3.8%	nt	nt	nt	-5.8%	nt
O=S(=O)(CCc1ccccc1)c1nnnn1-c1ccccc1	2.1%	1.3%	nt	nt	nt	nt
SMILES	SMN2 splice enh	KinaseGlo FLuc	NPC1 promoter act	Rab9 promoter act	FLuc modulator	ELG1 genotox
CCOC(=O)SC1=N/C(=C\c2ccc(N(C)C)cc2)C(=O)S1	0.7%	-4.8%	-1.3%	-1.9%	9.53µM*	0.6%
O=C(NCc1ccccc1)c1noc2c1CCCC2	nt	-0.3%	20.1%	21.4%	-18.4%	?
CC(=O)Nc1ccc(-c2csc(-c3cccnc3)n2)cc1	nt	nt	2.82µM*	?	7.57µM*	6.51µM*
Cc1cc(C)c2oc(C(=O)Nc3ccc(S(=O)(=O)Nc4ncccn4)cc3)cc(=O)c2c1	14.3%	nt	nt	nt	-16.4%	nt
COc1ccccc1/C=C(/C#N)C(=O)O	nt	nt	-2.6%	-2.1%	-2.8%	2.8%
O=C(O)CSc1cc(C(=O)c2cc(F)ccc2O)cn2c(=O)c3c(-c4ccccc4)csc3nc12	nt	nt	-0.3%	-2.6%	26.9µM*	-5.6%
Cc1ccc(NC(=O)c2noc3c2CCCCC3)cc1	11.2µM*	-10.3%	0.562µM*	0.501µM*	9.53µM*	?
COc1ccc2nc(SCc3cccc(C)c3)nc(C)c2c1	20µM*	2.7%	?	3.98µM*	10.7µM*	?
Cc1cccc(NC(=O)CSc2nnc(CNC(=O)c3ccco3)n2C)c1C	nt	nt	1.3%	-4.2%	3.2%	0.1%
Cc1ccc(C(=O)Nc2c(C)nc3ccccn3c2=O)cc1	nt	nt	nt	nt	-10.8%	nt
Cc1cc(C)n(Cc2ccc(NC(=O)c3nn(C)cc3[N+](=O)[O-])cc2)n1	5.8%	0.0%	-0.3%	-3.5%	0.2%	-0.9%
COc1ccccc1NC(=O)c1ccc(-c2ccccc2F)o1	?	0.4%	18.1%	?	-8.2%[2.3 µM]	7.6%
O=c1c2ccccc2ncn1CCCOc1ccccc1[N+](=O)[O-]	nt	nt	3.98µM*	3.55µM*	15.1µM*	?
O=C(N/N=C/c1cccn1-c1ccc(O)cc1)c1cccc2ccccc12	nt	nt	1.1%	-5.9%	-2.0%	1.6%
COc1ccc(Nc2ncnc3onc(C)c23)cc1Cl	nt	nt	nt	nt	-0.3%	nt
CCc1ccc(NC(=O)c2cnn(-c3ccccc3)c2-n2cccc2)cc1	?	nt	nt	nt	-10.3%	nt
COc1ccc(C(=O)N/N=C/c2c[nH]c3ccccc23)cc1	nt	nt	?	25.9%	13.5µM*	3.4%
COc1ccc(Nc2nc(-c3ccc(OC)cc3)c(CCC(=O)O)s2)cc1	nt	nt	-4.7%	-8.0%	?	3.2%
O=C(OCCOc1ccccc1Cl)c1ccc(-n2cnnn2)cc1	0.8%	-4.3%	0.9%	5.8%	21.3µM*	3.6%
COc1ccc(/C=C2\Oc3cc(OCC(=O)N4CCC[C@H]4CO)ccc3C2=O)c(OC)c1	nt	nt	-4.2%	2.4%	13.5µM*	3.9%
CN(C)Cc1c(O)ccc2c1O/C(=C\C=C\c1ccccc1)C2=O	nt	nt	-0.4%	1.1%	13.5µM*	-8.9%
CC(=O)c1ccccc1NC(=O)c1cc(S(=O)(=O)N2CCOCC2)ccc1N1CCCC1	nt	nt	-10.8%	-1.0%	3.4%	0.9%
C/C(=N\NC(=O)Cc1ccccc1)c1cccs1	3.0%	-7.0%	0.6%	-2.0%	-0.2%	0.0%
COc1ccc2c(CC(=O)N3CCc4ccccc43)coc2c1	15.8µM*	-16.9%	2µM*	3.16µM*	3.38µM*	?
COC(=O)c1ccccc1NC(=O)Cn1c(=O)n(CCCC(=O)NCc2ccccc2Cl)c(=O)c2ccccc21	0.7%	nt	nt	nt	-0.3%	nt
